Test results taken from PubChem BioAssay AID488890 (Southern Research Specialized Biocontainment Screening …, 2010).
Among all 320,000 compounds or so, about 1,300 (0.41%) were called active. Roughly 3% stayed inconclusive and do not appear here. The rule behind the calls is not given here. These entries were drawn from the full list. Potency and affinity values are given separately.

test: growth inhibition of non-replicating M. tuberculosis (AID 488890); conditions: Mycobacterium tuberculosis non-replicating, at 25 µM, stronger effect = higher value;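 note: plate controls were DMSO cells for no effect and high antibiotic wells for full effect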

Row | SMILES | inhibition [%]
1 | O=C(CN1CCCCCC1)Nc1cc(C(F)(F)F)ccc1Cl | 1.63
2 | COc1ccc(CNC(=O)C(NC(C)=O)C(C)C)cc1OC (stereo not drawn) | -1.56
3 | COc1ccc([N+](=O)[O-])cc1N(CC(O)CN1C(=O)NC(C)(C)C1=O)S(=O)(=O)c1ccccc1 (stereo not drawn) | -14.2
4 | Cc1nnc(NC(=O)C2=COCCO2)s1 | -3.76
5 | CCOc1ccc(C(=O)NC2CCCCCCC2)cc1 | 77.1
6 | Cc1ccc(C(=O)NC2CCCC2)s1 | 56.2
7 | CCOC(=O)Nc1cccc(Cl)c1C | 20.8
8 | O=C(NC1CCCC1)c1ccc(Cl)s1 | 75.8
9 | CCC(=O)c1ccc(OCC(=O)OCC(=O)NC2CCCCCC2)cc1 | 20.5
10 | Cc1c(Cl)cccc1NC(=O)c1ccc(OCC(=O)NCc2ccccc2)cc1 | -7.76
11 | CN(Cc1ccccc1)C(=O)COC(=O)c1cc(=O)c2ccccc2o1 | -3.1
12 | COc1ccccc1C(=O)Nc1nc2cc3c(cc2s1)OCO3 | -15.7
13 | O=C(Nc1cc(F)ccc1F)c1ccc(-n2cncn2)c([N+](=O)[O-])c1 | 3.94
14 | COc1ccc(NC(=O)C2CC(=O)n3ncnc3N2)cc1 (stereo not drawn) | -0.6
15 | COc1cc(-c2nc(-c3ccccc3)c(-c3cccs3)[nH]2)cc(OC)c1OC | -1.14
16 | Cc1ccc(C(=O)NC(C)c2ccc(S(N)(=O)=O)cc2)s1 (stereo not drawn) | -0.6
17 | CC(=O)Nc1ccc(NC(=O)CSc2nnc(CC(C)O)n2-c2ccccc2)cc1 (stereo not drawn) | -7.33
18 | O=C(CN1CCN(S(=O)(=O)c2ccc(F)cc2)CC1)Nc1ccc(Cl)cn1 | 37.8
19 | FC(F)(F)c1cccc(Cc2noc(CN3CCCC(CN4CCCC4)C3)n2)c1 (stereo not drawn) | 51
20 | Cc1cccn2c(CNC3CCCc4ccccc43)c(C(=O)N3CCOCC3)nc12 (stereo not drawn) | 21.9
21 | CCn1c(C)nc2cc(S(N)(=O)=O)ccc21 | -15.1
22 | CC(C)c1onc(C(=O)NCc2ccccc2)c1[N+](=O)[O-] | 44.9
23 | Cc1cc(N2CCN(c3ccccc3)CC2)nc(N)n1 | -1.71
24 | Cc1cc(Cl)nc(-n2nc(C)cc2C)n1 | 27.1

Row | SMILES | inhibition [%]
25 | CCCc1nc(C)cc(N2CCN(c3ccccc3)CC2)n1 | -3.49
26 | Cc1cc(C)n(-c2nc3ccccc3nc2N2CCC(C)CC2)n1 | 34
27 | COc1ccccc1OCc1ccc(C(=O)NCC2CCCO2)cc1 (stereo not drawn) | 1.26
28 | Cc1cccc(N2CCN(C(=O)c3ccc(CS(=O)Cc4cccc(Cl)c4)o3)CC2)c1C (stereo not drawn) | 28.5
29 | Cn1nc(C(=O)NCCN2CCOCC2)c2ccccc2c1=O | -5.46
30 | CC(=O)O/C(=C\c1cn(C(C)=O)c2ccccc12)C(=O)O | -6.32
31 | CC(=O)n1cc(C=C2C(=O)NC(=O)NC2=O)c2ccccc21 | 0
32 | Cc1ccc2c(c1)N(C)/C(=C/c1cccc[n+]1CCO)S2 | 6.55
33 | O=C(O)Cc1ccc(NS(=O)(=O)c2c(Cl)cccc2Cl)cc1 | -11.9
34 | CC(C)(C)Nc1nc(N2CCCC2)nc(N2CCCC2)n1 | 59.5
35 | CCNc1nc(N2CCCC2)nc(N2CCCC2)n1 | 75.5
36 | CCOC(=O)[C@@H]1[C@H]2COc3cc(OC)ccc3[C@H]2N2C(=O)N(c3cccc(Cl)c3)C(=O)[C@]12C | 1.05
37 | O=C(NCCCN1CCOCC1)c1c(O)c2ccccc2[nH]c1=O | -0.01
38 | COc1cc2[nH]c(=O)c(C(=O)NCCCN3CCOCC3)c(O)c2cc1OC | 1.72
39 | CCc1ccc(C(=O)Nc2cc3c(cc2Cl)OCCCO3)cc1 | 42
40 | O=C(O)C1CCN(C(=O)CCN2C(=O)S/C(=C\c3ccccc3)C2=O)CC1 | 1.98
41 | CCCCn1c(=O)c(CCC(=O)OCC(=O)Nc2cc(Cl)ccc2OC)nc2ccccc21 | -2.09
42 | COC(=O)[C@H](CCSC)NC(=O)NCCc1ccc(F)cc1 | -16.4
43 | CCCCCn1c(=O)c2ccccc2n2c(=S)[nH]nc12 | -0.64
44 | CCCCn1c(=O)c2ccccc2n2c(=S)[nH]nc12 | -11.3
45 | Cc1ccc(Sc2ncnc3onc(C)c23)cc1 | 72.5
46 | Cc1ccccc1Sc1ncnc2onc(C)c12 | 5.13
47 | COc1ccc(Sc2ncnc3onc(C)c23)cc1 | 58.2
48 | COC(=O)c1ccccc1Sc1snnc1C | -5.51

Row | SMILES | inhibition [%]
49 | CN(C)S(=O)(=O)c1ccc(NC(=O)COC(=O)C2CC3CCCC(C2)C3=O)cc1 (stereo not drawn) | 14.8
50 | COc1ccc(-n2c(O)c(C=NCCCn3ccnc3)c(=O)[nH]c2=O)cc1 | -3.58
51 | Cc1cc(NC(=O)CN2CCN(c3ccccc3O)CC2)no1 | 3.86
52 | CCCCn1c(=O)c(C=Nc2cc([N+](=O)[O-])ccc2OC)c(O)n(CCCCl)c1=O | 64
53 | CCCCN1CC(C(=O)NC2CCCCC2)CC1=O (stereo not drawn) | -9.76
54 | CCOc1ccc2oc(C(=O)OCC(=O)NCc3ccc(OC)cc3)c(C)c2c1 | 26.4
55 | Cc1nn(C2CCS(=O)(=O)C2)c(Cl)c1/C=C/C(=O)OCC(=O)Nc1ccc2c(c1)OCO2 (stereo not drawn) | 3.18
56 | O=C(c1cnn2c(C(F)(F)F)cc(-c3ccccc3)nc12)N1CCCCC1c1cccnc1 (stereo not drawn) | 22.6
57 | Nc1ccc(-c2nc3ncccc3o2)c(O)c1 | 8.78
58 | O=C1OC(Oc2ccccc2)(c2ccccc2)c2ccccc21 (stereo not drawn) | -1.31
59 | OC(CNCc1ccccc1F)COc1cccc2ccccc12 (stereo not drawn) | 29.3
60 | OC(CNCCc1ccccc1)COc1ccc(OCC(O)CNCCc2ccccc2)cc1 (stereo not drawn) | 59.6
61 | COc1ccc(CCNCC(O)COc2cccc(Br)c2)cc1 (stereo not drawn) | 45.7
62 | COc1ccccc1COCC(O)CNCCc1ccc(C(F)(F)F)cc1 (stereo not drawn) | 67.5
63 | O=c1c2ccccc2nc(/C=C/c2ccc(F)cc2)n1-c1ccccn1 | -7.61
64 | Cc1ccnc(NC(=O)c2ccccc2NC(=O)c2ccccc2)c1 | 7.95
65 | OCCCn1c(CCNc2nc(-c3ccc(F)cc3)cs2)nc2cc(C(F)(F)F)ccc21 | 26.8
66 | c1ccc2cc(OCCOCCOc3ccc4ccccc4c3)ccc2c1 | -3.69
67 | CN(C)CCOc1ccc2ccccc2c1 | -16.7
68 | COC(C(=O)Nc1ccc(S(=O)(=O)Nc2ccc(F)cc2)cc1)c1ccccc1 (stereo not drawn) | 30.9
69 | CCOc1ccc(C(C(=O)NCC2CCCO2)N(C(=O)c2snc(C(N)=O)c2N)c2cccc(F)c2)cc1 (stereo not drawn) | 3.71
70 | Cc1cc(Cl)ccc1OCC(=O)NNC(=O)c1cccnc1 | -9.52
71 | COc1ccc(CC(=O)NNC(=O)c2cnccn2)cc1 | -6.37
72 | O=C(NCCNC(=O)c1cnccn1)c1ccc(Cl)c(Cl)c1 | 5.99

Row | SMILES | inhibition [%]
73 | COc1ccccc1OCC(=O)NNC(=O)c1cnccn1 | 3.6
74 | COc1ccc(CC(=O)NNC(=O)COc2ccc(Br)cc2C)cc1OC | -13.1
75 | Cc1ccc(C(=O)NNC(=O)COc2ccc(Cl)cc2C)o1 | -11.3
76 | O=C(NCCCNC(=O)c1cnccn1)c1ccc(Cl)c(Cl)c1 | -0.84
77 | CCc1ccc(OCC(=O)NCCN(C)C)c(Br)c1 | 5.23
78 | Cn1nc(C(=O)N2CCOCC2)c2ccccc2c1=O | -8.35
79 | O=C(COc1ccccc1-c1ccccc1)c1ccccc1 | 50.1
80 | COc1cc([C@@H]2CC=C(C(=O)O)[C@H](c3ccccc3)N2S(=O)(=O)c2ccc(C)cc2)cc(OC)c1OC | 12.5
81 | CCN(CC)C(=O)[C@H]1CC(CC(=O)NCCCOC)C(=O)N2CCc3c([nH]c4ccccc34)[C@]12C (stereo partly drawn) | -1.9
82 | CC(=O)N1CCN(c2ccccc2NC(=O)COc2cc(C)ccc2C(C)C)CC1 | 34.3
83 | CCOc1ccc(NC(=O)CCCN2C(=O)C(c3ccccc3)Oc3cccnc32)cc1 (stereo not drawn) | 3.12
84 | CC1(C)CC(=O)c2c(Cc3ccccc3)noc2C1 | 3.41
85 | CCN(CC)CCn1c2c(c(SCC(=O)NCc3ccccc3)nc1=O)CCC2 | 8.95
86 | Cc1ccc(S(=O)(=O)NCC(=O)NCC(=O)N(C)Cc2ccc3ccccc3c2)cc1C | 31.9
87 | Cc1cc(Br)ccc1OCC(=O)NNC(=O)Cc1ccccc1 | -15.6
88 | CCc1ccc(OCC(=O)NC(=S)Nc2ccc(F)cc2)c(Br)c1 | 9.95
89 | Cc1cc(Br)ccc1OCC(=O)NNC(=O)CCc1ccccc1 | 29
90 | O=C(COc1ccc(Cl)cc1Br)Nc1ccncc1 | 69.3
91 | CCCc1nc2oc3c(NCCOCCO)ncnc3c2c2c1COC(C)(C)C2 | -8.1
92 | CCCN(CC(=O)Nc1ccc(F)c(F)c1F)CC(=O)Nc1c(C)n(C)n(-c2ccccc2)c1=O | 37.8
93 | COc1ccccc1-n1nnnc1SCC(=O)NC1CCCCC1 | 2.38
94 | Cc1[nH]c(C)c(S(=O)(=O)Nc2cccc(Cl)c2C)c1C(=O)N1CCCC1 | 6.67
95 | Cc1ccsc1/C=N/NC(=O)CN1CCN(Cc2ccccc2)CC1 | -0.88
96 | O=C(NCC1CCCO1)NC12CC3CC(CC(C3)C1)C2 (stereo not drawn) | -2.4

Row | SMILES | inhibition [%]
97 | COC(=O)N/N=C/c1ccc([N+](=O)[O-])o1 | 70.7
98 | CCOC(=O)N/N=C\c1ccc([N+](=O)[O-])o1 | 59.1
99 | CCCCCC(=O)N/N=C/c1ccc([N+](=O)[O-])o1 | 73.3
100 | COc1ccc(C(=O)NCC(=O)N/N=C/c2ccco2)cc1OC | -11.6
101 | Cc1ccccc1OCC(=O)N/N=C/C=C/c1ccccc1 | -6.11
102 | Cc1cc(C)cc(OCC(=O)N/N=C/c2ccco2)c1 | 9.16
103 | COc1ccc(C(=O)NCC(=O)N/N=C/c2ccc(C)o2)cc1OC | 24.5
104 | O=C(COc1ccccc1[N+](=O)[O-])N/N=C/C=C/c1ccco1 | 12.5
105 | COc1ccc(CN2CCNC(=O)C2CC(=O)N(C)Cc2nccn2C)cc1OC (stereo not drawn) | -4.39
106 | NS(=O)(=O)c1ccc(CNC(=O)c2ccc3c(c2)OCO3)cc1 | -8.29
107 | CC1CCC2C(=O)N(c3cccc(C(=O)Nc4ccc(F)cc4)c3)C(=O)C2C1 (stereo not drawn) | 0.0133
108 | Cc1cc(C)c[n+](CC(=O)c2ccc(C)c([N+](=O)[O-])c2)c1 | 11.3
109 | COc1ccc(Cl)cc1NC(=O)CN(C)C(=O)/C=C/c1ccco1 | 25.2
110 | CCc1nc2ccccc2n1CC(=O)N1CCN(S(=O)(=O)c2cccc(C(F)(F)F)c2)CC1 | 11.4
111 | Cc1ccc(NC(=O)C2CCN(C(=O)c3ccc(Cl)cc3)CC2)nc1 | 11.3
112 | C/C(=N\Nc1ccc(Cl)cc1)c1ccncc1 | 31.7
113 | CCCOc1ccc(CCC(=O)N/N=C/c2ccncc2)cc1 | 25.7
114 | Cc1ccc(OCC(=O)N/N=C/c2ccco2)cc1 | 36.5
115 | CCCOc1ccc(CCC(=O)N/N=C/c2ccco2)cc1 | 64.4
116 | Cc1ccccc1OCC(=O)N/N=C/c1ccc([N+](=O)[O-])o1 | 78.1
117 | Cc1ccc(NC(=O)CCC(=O)N/N=C/c2ccc([N+](=O)[O-])o2)cc1C | 8.35
118 | CCCC(=O)Nc1ccc(C(=O)N/N=C/c2ccc([N+](=O)[O-])o2)cc1 | 77.6
